Nine compounds from PubChem BioAssay (Tox21) can be followed below.

A number with no mark means an inactive call. Records with an inconclusive call do not appear. Activity calls are given as the source filed them. Unless noted, calls follow the shape of the dose curve; as a rule, active = well fitted curve in the direction sought with a large enough effect in the repeat runs; inconclusive = weak or mixed curves; inactive = no such curve, though single readings can be large; an effect the other way counts as inactive or inconclusive.

Assay [1] can be described thus: qHTS assay to identify small molecule agonists of the TGF-beta/Smad signaling pathway - cell viability counter screen (AID 1346829). Also: top concentration of the series differs between compounds; nearly all actives have a fitted effect of over 45% in size. In outline:
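Compound-treated SBE-bla HEK 293T cells (5 hr, 37 C) were assessed for viability with CellTiter-Glo in parallel with the reporter read.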
On the technique in general: Quantitative high-throughput screening tests each substance at several concentrations.

Assay [2] can be described thus: qHTS assay to identify small molecule agonists of the TGF-beta/Smad signaling pathway (AID 1346859; active = well fitted activation curve with a large enough effect in the signal ratio in the repeat runs, not every such curve was filed as active; the % refers to the signal ratio; also: series mostly up to about 77 µM). In outline:
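After overnight seeding, SBE-bla HEK 293T cells are dosed with compounds in DMSO and kept 5 hr at 37 C, 5% CO2. LiveBLAzer-type FRET substrate is then applied for 2 hr at room temperature.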

Assay [3] in a line: Human pregnane X receptor (PXR) small molecule agonists, qHTS cell viability counter screen (AID 1346977). Also: nearly all actives have a fitted effect of over 50% in size. In outline:
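Viability counter screen: CellTiter-Fluor signal in PXR-Luc HepG2 cells, 24hr compound exposure, 37C, 5% CO2.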

Assay [4] is described as follows: Caspase-3/7 induction in HepG2 cells by small molecules, qHTS assay (AID 1346978). Also: nearly all actives have a fitted effect of over 15% in size. In outline: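 Wild-type HepG2 cells, 2,000/well, settled 5 hr at 37 C and 5% CO2, then compound-treated for 17 hr; caspase-3/7 activity read by luminescent Caspase-Glo 3/7 after 30 min at room temperature.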
A short description of assay [5]: Caspase-3/7 induction in CHO-K1 cells by small molecules, qHTS cell viability counter screen (AID 1346979). Also: nearly all actives have a fitted effect of over 35% in size. Also: potency is read from the fitted curve at half-maximal effect. Summed up:
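Viability readout by fluorescence (CellTiter-Fluor) on wild-type CHO-K1 cells exposed for 16hr at 37C and 5% CO2 to compounds delivered in DMSO; reagent incubated 1hr before reading.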

The nature of assay [6]: Caspase-3/7 induction in CHO-K1 cells by small molecules, qHTS assay (AID 1346980). Also: nearly all actives have a fitted effect of over 15% in size. Summed up:
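Wild-type CHO-K1 cells exposed to compounds for 17hr at 37 C, 5% CO2. Caspase-3/7 activity then measured by Caspase-Glo 3/7 luminescence after 30min at room temperature.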

Assay [7] in a line: Caspase-3/7 induction in HepG2 cells by small molecules, qHTS cell viability counter screen (AID 1346981). Also: nearly all actives have a fitted effect of over 30% in size. Also: potency is read from the fitted curve at half-maximal effect. Summed up: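 Cell viability is measured as a cytotoxicity counter screen alongside the Caspase-Glo 3/7 readout in identical wells. Wild-type HepG2 cells are treated with test compounds for 16 hr at 37 C before CellTiter-Fluor addition and a 1-hr incubation.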
The target of assay [8] is Nuclear receptor subfamily 1 group I member 2 (Homo sapiens) (UniProt O75469). Briefly: Human pregnane X receptor (PXR) small molecule agonists, qHTS assay (AID 1346982). Also: nearly all actives have a fitted effect of over 35% in size. Summed up:
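Cells: HepG2 stably carrying PXR-Luc. Medium held 5% charcoal-stripped FBS. Compounds in DMSO added after 5 hr plating, incubated 24 hr, then luminescence quantified with ONE-Glo.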

The target in assay [9] is Cytochrome P450 2D6 (Homo sapiens) (UniProt P10635). Briefly: Cytochrome P450 Family 2 Subfamily D Member 6 (CYP2D6) small molecule antagonists: luciferase reporter qHTS assay (AID 1671196). Also: series mostly up to about 120 µM; nearly all actives have a fitted effect of over 50% in size. In outline:
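Enzyme and proluciferin substrate were first combined with test chemical for 10 min at room temperature. Adding NADPH regeneration solution started a 1 h reaction, stopped with luciferin detection reagent and read by luminescence 20 min later.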

Assay [10] deals with Cytochrome P450 2C9 (Homo sapiens) (UniProt P11712). Briefly: Cytochrome P450 Family 2 Subfamily C Member 9 (CYP2C9) small molecule antagonists: luciferase reporter qHTS assay (AID 1671198). Also: nearly all actives have a fitted effect of over 50% in size. Also: potency is read from the fitted curve at half-maximal effect. In outline: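 P450-Glo proluciferin substrate with CYP2C9 enzyme; 10 min RT preincubation, then NADPH regeneration 1 h at 37C; luciferin detection reagent 20 min RT, luminescence in relative luminescence units.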
(In a reporter assay the amount or activity of a reporter protein is the signal.)

The target of assay [11] is Cytochrome P450 1A2 (Homo sapiens) (UniProt P05177). Briefly: Cytochrome P450 Family 1 Subfamily A Member 2 (CYP1A2) small molecule antagonists: luciferase reporter qHTS assay (AID 1671199). Also: nearly all actives have a fitted effect of over 50% in size. Also: potency is read from the fitted curve at half-maximal effect. In outline: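 Compounds were incubated with CYP1A2 and a luminogenic proluciferin substrate for 10 min at room temperature before the reaction was started with NADPH regeneration solution. After 1 h, detection reagent was added and light output, proportional to CYP activity, was recorded.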

Assay [12] concerns the target Voltage-gated inwardly rectifying potassium channel KCNH2 (Homo sapiens) (UniProt Q12809). Briefly: Human Ether-a-go-go-Related Gene (hERG) channel small molecule antagonists: fluorescence cell-based qHTS assay (AID 1671200). In outline:
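Thallium served as the potassium surrogate; its influx into dye-loaded U2OS cells carrying the channel was measured by fluorescence over 2 min.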
(The hERG channel carries a current that helps repolarise heart muscle cells.)

In assay [13] the target is Cytochrome P450 3A4 (Homo sapiens) (UniProt P08684). Briefly: Cytochrome P450 Family 3 Subfamily A Member 4 (CYP3A4) small molecule antagonists: luciferase reporter qHTS assay (AID 1671201). In outline: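 Relative luminescence units after 20 min with luciferin detection reagent served as read-out. Beforehand, CYP3A4 turned over a proluciferin substrate for 1 h at room temperature with NADPH regeneration, following 10 min compound preincubation.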

Assay [14] addresses Thyrotropin-releasing hormone receptor (Homo sapiens) (UniProt P34981). Briefly: qHTS assay to identify small molecule antagonists of the thyrotropin-releasing hormone receptor (TRHR) signaling pathway (AID 1346877; active = well fitted inhibition curve with a large enough effect in the repeat runs, not every such curve was filed as active; also: series mostly up to about 51 µM). Summed up: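 Antagonism is measured as suppression of the calcium response to 1 nM TRH in TRHR-HEK293 cells that have been dye-loaded for 2 h at 37 °C after overnight plating. Each compound is tested at 15 concentrations in triplicate.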

Assay [15] shares this target. Briefly: qHTS assay to identify small molecule agonists of the thyrotropin-releasing hormone receptor (TRHR) signaling pathway (AID 1346891; calls by dose curve;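 also: HEK293 cells expressing TRHR with calcium dye readout; series mostly up to about 58 µM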). Summed up: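 Compounds were tested as agonists at 15 concentrations, in triplicate, on TRHR-Hek293 cells; calcium-sensitive dye fluorescence was recorded for 3 min following addition.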
Assay [16] has as its target Nuclear receptor subfamily 1 group I member 2 (Rattus norvegicus) (UniProt Q9R1A7). Briefly: Rat pregnane X receptor (rPXR) activation by small molecules, qHTS assay (AID 1346983). Also: nearly all actives have a fitted effect of over 20% in size. The following applies: rPXR luciferase reporter cells, One-Glo luminescence, 24 h; max activation: active compounds read high. Summed up:
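Cell-based rPXR activation assay: rPXR cells, 2,000 per well, rested 5hr at 37 C, then exposed to compounds in DMSO for 24 hr at 37 C. Luciferase activity read by One-Glo luminescence after 30 min at room temperature.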

Assay [17] concerns the target Nuclear receptor subfamily 1 group I member 2 (Homo sapiens) (UniProt O75469). Briefly: CYP3A4 induction through human pregnane X receptor (PXR) by small molecules, qHTS assay (AID 1346984). Also: nearly all actives have a fitted effect of over 40% in size. Summed up:
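Quantitative HTS in DPX-2 cells, i.e. HepG2 transfected with PXR response element and CYP3A4-promoter luciferase. Compounds in DMSO incubated 24hr at 37C; then P450-Glo CYP3A4 substrate, 3uM final, 3hr; One-Glo luminescence.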

The target is the same in assay [18]. Briefly: Human pregnane X receptor (PXR) activation by small molecules, qHTS assay (AID 1346985). Also: nearly all actives have a fitted effect of over 40% in size. Also: potency is read from the fitted curve at half-maximal effect. In outline:
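DPX-2 cells (HepG2 co-transfected with a PXR response element and a CYP3A4-promoter luciferase construct) were seeded at 2,000 per well, rested 5 hr at 37C, then exposed to DMSO-dissolved compounds for 24 hr. Activation was read as luciferase luminescence.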

Assay [19] addresses Cytochrome P450 2C19 (Homo sapiens) (UniProt P33261). Briefly: Cytochrome P450 Family 2 Subfamily C Member 19 (CYP2C19) small molecule antagonists: luciferase reporter qHTS assay (AID 1671197). Also: series mostly up to about 120 µM; nearly all actives have a fitted effect of over 65% in size. Summed up:
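P450-Glo CYP2C19 screening system; proluciferin substrate; DMSO compound stocks; 10 min RT preincubation; NADPH regeneration, 1 h at 37C; luciferin detection reagent, 20 min RT; luminescence as RLU.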
% is scaled to controls: 0 for no effect and ±100 for the full control effect.

Cytochrome P450 2C9 (Homo sapiens), sequence (P11712 whole entry, looked up): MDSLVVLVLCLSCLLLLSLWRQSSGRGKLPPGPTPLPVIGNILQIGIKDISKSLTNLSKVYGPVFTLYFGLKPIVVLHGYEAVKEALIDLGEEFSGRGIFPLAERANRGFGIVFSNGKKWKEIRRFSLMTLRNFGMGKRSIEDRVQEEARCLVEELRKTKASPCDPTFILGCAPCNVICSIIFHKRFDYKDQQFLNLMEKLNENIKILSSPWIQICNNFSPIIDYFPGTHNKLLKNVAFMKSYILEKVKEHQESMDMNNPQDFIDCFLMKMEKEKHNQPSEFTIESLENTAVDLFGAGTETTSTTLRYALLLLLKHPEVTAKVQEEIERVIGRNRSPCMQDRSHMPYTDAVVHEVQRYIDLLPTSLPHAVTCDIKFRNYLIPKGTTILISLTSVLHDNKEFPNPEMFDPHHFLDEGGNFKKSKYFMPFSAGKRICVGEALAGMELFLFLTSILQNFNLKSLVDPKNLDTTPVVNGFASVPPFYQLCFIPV
Cytochrome P450 2D6 (Homo sapiens), sequence (P10635 whole entry, looked up): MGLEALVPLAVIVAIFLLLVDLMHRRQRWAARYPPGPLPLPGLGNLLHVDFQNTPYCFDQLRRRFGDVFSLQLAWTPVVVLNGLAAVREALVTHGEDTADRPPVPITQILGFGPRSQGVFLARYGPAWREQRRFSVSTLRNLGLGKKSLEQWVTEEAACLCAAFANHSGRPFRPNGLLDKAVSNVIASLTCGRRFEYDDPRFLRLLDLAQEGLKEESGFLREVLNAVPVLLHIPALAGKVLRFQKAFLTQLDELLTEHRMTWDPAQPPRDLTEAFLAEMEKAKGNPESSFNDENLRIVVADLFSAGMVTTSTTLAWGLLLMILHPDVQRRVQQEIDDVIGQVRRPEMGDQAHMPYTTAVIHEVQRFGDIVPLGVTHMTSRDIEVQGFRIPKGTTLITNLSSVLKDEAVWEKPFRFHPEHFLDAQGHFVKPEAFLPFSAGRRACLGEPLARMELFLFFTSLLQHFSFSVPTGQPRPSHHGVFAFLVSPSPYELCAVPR
Voltage-gated inwardly rectifying potassium channel KCNH2 (Homo sapiens), sequence (Q12809 whole entry, looked up): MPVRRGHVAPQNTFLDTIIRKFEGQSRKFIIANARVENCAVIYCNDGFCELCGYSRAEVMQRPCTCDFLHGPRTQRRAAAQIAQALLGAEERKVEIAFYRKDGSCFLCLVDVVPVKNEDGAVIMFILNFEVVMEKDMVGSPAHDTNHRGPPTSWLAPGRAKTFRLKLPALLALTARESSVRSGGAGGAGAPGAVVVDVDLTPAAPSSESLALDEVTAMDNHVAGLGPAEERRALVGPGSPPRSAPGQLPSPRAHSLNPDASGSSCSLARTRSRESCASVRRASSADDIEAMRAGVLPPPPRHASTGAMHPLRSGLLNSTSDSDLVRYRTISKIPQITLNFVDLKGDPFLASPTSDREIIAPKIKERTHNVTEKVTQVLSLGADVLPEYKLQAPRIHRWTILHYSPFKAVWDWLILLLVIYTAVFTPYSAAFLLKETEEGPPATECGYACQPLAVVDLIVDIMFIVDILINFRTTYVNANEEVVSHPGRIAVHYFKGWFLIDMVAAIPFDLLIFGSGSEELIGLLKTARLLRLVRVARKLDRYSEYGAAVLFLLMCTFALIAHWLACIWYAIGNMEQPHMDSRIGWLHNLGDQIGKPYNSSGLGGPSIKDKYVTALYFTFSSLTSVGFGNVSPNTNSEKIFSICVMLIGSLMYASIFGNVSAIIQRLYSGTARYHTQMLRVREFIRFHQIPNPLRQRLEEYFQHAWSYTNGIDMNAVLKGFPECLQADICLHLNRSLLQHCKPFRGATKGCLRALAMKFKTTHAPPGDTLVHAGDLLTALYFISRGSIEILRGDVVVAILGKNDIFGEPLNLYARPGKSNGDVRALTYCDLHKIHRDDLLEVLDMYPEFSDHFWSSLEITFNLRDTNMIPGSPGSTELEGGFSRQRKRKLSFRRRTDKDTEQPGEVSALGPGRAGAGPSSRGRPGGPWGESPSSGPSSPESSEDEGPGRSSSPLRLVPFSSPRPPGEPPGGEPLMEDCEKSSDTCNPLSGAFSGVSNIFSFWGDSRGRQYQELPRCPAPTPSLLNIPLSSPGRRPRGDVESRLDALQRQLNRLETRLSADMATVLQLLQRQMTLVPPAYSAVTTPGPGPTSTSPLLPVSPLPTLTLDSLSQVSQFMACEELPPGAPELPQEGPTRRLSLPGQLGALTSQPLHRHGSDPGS
Nuclear receptor subfamily 1 group I member 2 (Rattus norvegicus), sequence (Q9R1A7 whole entry, looked up): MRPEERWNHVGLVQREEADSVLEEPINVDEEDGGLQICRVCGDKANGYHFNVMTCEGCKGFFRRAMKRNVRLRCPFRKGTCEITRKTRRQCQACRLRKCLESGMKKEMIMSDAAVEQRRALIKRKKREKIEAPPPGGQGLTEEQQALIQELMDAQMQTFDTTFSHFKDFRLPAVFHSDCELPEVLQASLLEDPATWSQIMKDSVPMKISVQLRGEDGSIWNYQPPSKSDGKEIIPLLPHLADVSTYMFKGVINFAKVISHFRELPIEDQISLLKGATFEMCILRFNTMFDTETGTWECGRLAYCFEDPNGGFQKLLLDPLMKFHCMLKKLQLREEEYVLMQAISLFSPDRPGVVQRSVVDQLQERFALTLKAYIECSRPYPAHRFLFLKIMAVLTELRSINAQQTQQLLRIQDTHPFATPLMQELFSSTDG
Cytochrome P450 2C19 (Homo sapiens), sequence (P33261 whole entry, looked up): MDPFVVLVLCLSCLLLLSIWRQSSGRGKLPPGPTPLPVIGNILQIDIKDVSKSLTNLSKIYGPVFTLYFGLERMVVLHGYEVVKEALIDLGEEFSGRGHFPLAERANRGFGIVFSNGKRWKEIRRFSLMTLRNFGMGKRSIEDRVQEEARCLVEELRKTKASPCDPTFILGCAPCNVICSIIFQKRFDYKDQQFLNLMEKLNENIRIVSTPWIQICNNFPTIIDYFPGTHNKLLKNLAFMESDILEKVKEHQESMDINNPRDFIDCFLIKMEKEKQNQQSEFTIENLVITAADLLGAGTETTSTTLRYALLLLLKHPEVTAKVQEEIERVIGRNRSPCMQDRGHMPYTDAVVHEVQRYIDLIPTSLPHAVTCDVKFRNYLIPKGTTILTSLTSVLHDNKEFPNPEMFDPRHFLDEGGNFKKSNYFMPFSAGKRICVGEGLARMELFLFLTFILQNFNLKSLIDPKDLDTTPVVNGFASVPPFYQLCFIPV
Thyrotropin-releasing hormone receptor (Homo sapiens), sequence (P34981 whole entry, looked up): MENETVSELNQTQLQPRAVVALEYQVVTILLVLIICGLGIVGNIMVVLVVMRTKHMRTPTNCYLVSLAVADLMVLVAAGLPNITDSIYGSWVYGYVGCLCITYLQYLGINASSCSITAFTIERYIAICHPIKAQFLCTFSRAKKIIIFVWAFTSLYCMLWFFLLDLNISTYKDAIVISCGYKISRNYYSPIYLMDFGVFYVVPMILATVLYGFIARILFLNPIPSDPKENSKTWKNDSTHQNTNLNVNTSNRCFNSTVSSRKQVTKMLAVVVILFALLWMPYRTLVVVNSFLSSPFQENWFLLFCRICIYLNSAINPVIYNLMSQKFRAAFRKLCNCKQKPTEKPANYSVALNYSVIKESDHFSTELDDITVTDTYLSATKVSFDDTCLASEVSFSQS
Nuclear receptor subfamily 1 group I member 2 (Homo sapiens), sequence (O75469 whole entry, looked up): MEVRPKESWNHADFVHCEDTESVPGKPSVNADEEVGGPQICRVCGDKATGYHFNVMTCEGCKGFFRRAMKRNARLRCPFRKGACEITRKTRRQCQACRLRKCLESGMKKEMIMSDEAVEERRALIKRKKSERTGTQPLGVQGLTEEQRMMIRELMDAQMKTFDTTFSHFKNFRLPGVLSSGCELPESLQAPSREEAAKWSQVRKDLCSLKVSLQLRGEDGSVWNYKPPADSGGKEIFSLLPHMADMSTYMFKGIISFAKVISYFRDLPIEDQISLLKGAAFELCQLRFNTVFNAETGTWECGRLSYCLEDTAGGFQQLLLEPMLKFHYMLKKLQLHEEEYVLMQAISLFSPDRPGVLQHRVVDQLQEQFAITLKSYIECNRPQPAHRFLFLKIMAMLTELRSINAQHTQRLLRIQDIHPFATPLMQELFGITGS
Cytochrome P450 3A4 (Homo sapiens), sequence (P08684 whole entry, looked up): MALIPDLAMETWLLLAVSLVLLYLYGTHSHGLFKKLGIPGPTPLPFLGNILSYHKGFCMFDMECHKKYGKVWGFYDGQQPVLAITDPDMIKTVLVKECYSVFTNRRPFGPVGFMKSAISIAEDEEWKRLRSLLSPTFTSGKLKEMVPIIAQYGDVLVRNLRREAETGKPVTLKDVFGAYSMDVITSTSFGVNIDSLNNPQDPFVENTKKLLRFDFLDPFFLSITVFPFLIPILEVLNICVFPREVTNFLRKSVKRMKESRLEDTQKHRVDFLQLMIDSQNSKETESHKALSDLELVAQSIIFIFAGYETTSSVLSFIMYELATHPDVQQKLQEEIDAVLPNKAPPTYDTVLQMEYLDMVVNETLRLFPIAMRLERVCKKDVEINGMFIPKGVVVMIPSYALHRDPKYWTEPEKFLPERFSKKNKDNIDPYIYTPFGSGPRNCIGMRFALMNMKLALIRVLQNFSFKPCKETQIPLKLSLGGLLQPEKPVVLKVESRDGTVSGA
Cytochrome P450 1A2 (Homo sapiens), sequence (P05177 whole entry, looked up): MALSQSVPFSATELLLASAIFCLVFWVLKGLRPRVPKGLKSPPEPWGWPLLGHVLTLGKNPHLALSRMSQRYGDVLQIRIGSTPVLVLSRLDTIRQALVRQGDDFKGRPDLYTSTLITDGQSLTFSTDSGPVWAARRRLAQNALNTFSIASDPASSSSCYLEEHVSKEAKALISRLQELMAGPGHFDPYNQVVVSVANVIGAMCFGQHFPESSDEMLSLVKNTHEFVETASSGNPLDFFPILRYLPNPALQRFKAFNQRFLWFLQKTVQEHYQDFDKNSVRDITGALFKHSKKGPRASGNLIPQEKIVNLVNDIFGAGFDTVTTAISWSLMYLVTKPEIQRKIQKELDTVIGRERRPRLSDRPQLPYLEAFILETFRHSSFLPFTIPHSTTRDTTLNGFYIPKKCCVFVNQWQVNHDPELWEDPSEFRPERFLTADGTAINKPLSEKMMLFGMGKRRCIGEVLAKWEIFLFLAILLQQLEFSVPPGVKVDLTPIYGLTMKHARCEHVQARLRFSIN

On to `C[N+](C)(C)CC(O)CCl` (stereo not drawn), for which the compound was called inactive in [1], in assay [2], in assay [4] and in [6]. The Potency result in assay [3], in [5], in [7], in [8], in assay [9] and in assay [10] was “inactive” each time. In addition, the Potency entry in assay [11], in assay [12] and in [13] was “inactive” in each case.
On to `CCCO`, for which the compound was classed as inactive in assay [1], in [2], in assay [4] and in assay [6]. For the same compound, the Potency entry in assay [3], in assay [5], in assay [7], in assay [8], in [11] and in assay [12] was “inactive” each time.
As to `c1ccc(CNc2ncnc3nc[nH]c23)cc1`, the outcome in [1], in assay [2], in assay [14], in assay [15], in [4] and in assay [6] was inactive. Further, the Potency entry in assay [5], in [7] and in assay [12] was “inactive” throughout.
As to `NS(=O)(=O)c1ccc(Cl)c(S(N)(=O)=O)c1`, the result in assay [1], in assay [2], in assay [15], in [4], in assay [6] and in assay [17] was inactive. The Potency entry in assay [3], in assay [5], in assay [7], in assay [8], in assay [18] and in assay [10] was “inactive” throughout. The Potency result in assay [11] and in assay [12] was “inactive” throughout. Moreover, in assay [16], the max activation is -3.93%.
In the case of `COc1cc2c(Nc3ccc(Br)cc3F)ncnc2cc1OCC1CCN(C)CC1`, the result in [1], in [2], in [4], in assay [6] and in [17] was inactive. For the same compound, the Potency result in [3], in assay [5], in [7], in [9], in assay [19] and in [12] was “inactive” in each case. In [13], the Potency entry is “inactive”. Moreover, the max activation in assay [16] was -20.7%. In addition, the results for the Potency in assay [18] and in [11] were 14.1 µM (active) and 30.9 µM (active), respectively.
As to `NCCc1ccn[nH]1`, the compound was called inactive in assay [1], in [2], in assay [4] and in [6]. Moreover, the Potency result in assay [3], in assay [5], in [7], in assay [8], in assay [18] and in [9] was “inactive” throughout. The Potency entry in assay [10], in [11], in assay [12] and in [13] was “inactive” each time. The max activation in assay [16] is -4.71%.
As to `COc1ccc(N=Nc2cc(C)c(N=Nc3ccc(S(=O)(=O)O)cc3)cc2OC)cc1`, the compound was called inactive in assay [1], in [2], in assay [14], in assay [15] and in assay [4]. The Potency in assay [5] was 54.5 µM (active); in assay [7], 30.6 µM (active); in assay [10], 63.3 µM (active). Besides, the Potency result in [8], in assay [9], in assay [19] and in assay [12] was “inactive” in each case.
For `CCC1Nc2cc(Cl)c(S(N)(=O)=O)cc2S(=O)(=O)N1` (stereo not drawn), the result in assay [1], in assay [2], in [4], in assay [6] and in [17] was inactive. Further, the Potency entry in assay [3], in assay [5], in assay [7], in assay [8], in [18] and in assay [9] was “inactive” each time. Further, the Potency result in assay [19], in [10], in [11], in assay [12] and in assay [13] was “inactive” each time. Besides, the max activation in assay [16] is -2.65%.
As for `O=c1[nH]c(=O)c2ccccc2o1`, the call in assay [1], in [2], in assay [4], in [6] and in assay [17] was inactive. In addition, the Potency entry in assay [3], in assay [5], in assay [7], in assay [8], in assay [18] and in assay [9] was “inactive” in each case. In addition, the Potency entry in assay [19], in assay [10], in [11], in assay [12] and in assay [13] was “inactive” each time. For the same compound, in assay [16], the max activation was -5.11%.
